Assay outcomes: PubChem, The Scripps Research Institute Molecular Screening Center
MITF primary: MITF inhibitors, primary screen, biochemical, AlphaScreen, human. 0.91% of 650,000 active. inhibition, % at 2.6 µM. AID 1259374, 2018. AlphaScreen MITF homodimerization, bead proximity signal. Microphthalmia-associated transcription factor (Homo sapiens), O75030; in the data active = inhibition above about 50%;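 note: 0% = vehicle wells with protein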
GPR151 activ: activators of human GPR151, primary screen, cell-based, PathHunter beta-arrestin, luminescence. G-protein coupled receptor 151 (Homo sapiens), Q8TDV0. PathHunter beta-arrestin GPR151 cells. activation, % at 11.2 µM. 1% of 650,000 active. AID 1508602, 2020; in the data active = activation above about 4.9%;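 note: 0% = median of compound wells and 100% = cells with positive control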
TEAD-YAP inh: TEAD-YAP interaction inhibition, primary screen, TEAD-YAP interaction inhibitor project, luminescence, HEK-TIYL cells; TEAD-Gal4/YAP UAS-luciferase luminescence; inhibition, % at 9.12 µM; 1.4% of 640,000 active; in the data active = inhibition above about 32%;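 note: 0% = median of test compound wells and 100% = reference inhibitor wells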
FBW7 act: FBW7 E3 ligase activators, primary screen, biochemical, AlphaScreen, human; 0.13% of 650,000 active; AlphaScreen FBW7–phospho-cyclin E peptide binding, activator screen; F-box/WD repeat-containing protein 7 (Homo sapiens), Q969H0; normalized activity (activation), % at 26.1 µM; in the data active = normalized activity above about 1.9%;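 note: purified mutant Fbw7 with reduced substrate affinity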
* marks the source's active call; other numbers are inactive results; ! = not confirmed by another sample. Shown are actives, neighbours in structure and some others; about 3.4% of the full set was active somewhere.

SMILES | MITF primary | GPR151 activ | TEAD-YAP inh | FBW7 act
CCC(C(=O)O)N1C(=O)/C(=C/c2cccs2)SC1=S (stereo not drawn) | 1 | -1 | 4 | 0
Oc1cccc(/C=N/NC(=S)NCCN2CCOCC2)c1O | 106* | 0 | -18 | -1
CC(=O)NC(c1ccccc1C)c1ccc2cccnc2c1O (stereo not drawn) | 24 | -1 | 85* | -1
COc1cccc(C2(CC(=O)N3CCOCC3)CC(=O)N(CCN(C)C)C2=O)c1 (stereo not drawn) | 6 | -1 | 9 | 2.0*
COc1cccc(C(=O)/C=C/c2cccc(F)c2)c1 | -18 | -2 | -23 | 0
COc1ccc(/C=C2\C(=O)N(c3cccc(C(=O)O)c3)N=C2C)cc1OC | 12 | 1 | -10 | -1
c1ccc(NNC2=Nc3ccccc3CCC2)cc1 | 3 | 0 | 36* | 0
CC1CN(CCNC(=O)C2CC=CCC2)Cc2ccccc2O1 (stereo not drawn) | -7 | -1 | 3 | 0
NC(=O)CSc1nnnn1-c1ccccc1F | 4 | -2 | 12 | 2.4*
Cc1ccsc1C(=O)C1CCCN(Cc2ccc(N3CCNC3=O)cc2)C1 (stereo not drawn) | -19 | 0 | 35* | 0
CCCC1=C(C(=O)OCC)C(c2cccc([N+](=O)[O-])c2)n2ncnc2N1 (stereo not drawn) | 11 | -1 | 33* | 0
COc1ccc(C(=O)N2CCN(Cc3ccc(Br)cc3)CC2)cc1 | 44 | 1 | 31 | 0
COc1cc(Nc2cc(Nc3ccccn3)ncn2)cc(OC)c1OC | 18 | 0 | -10 | 0
CCOC(=O)c1c(N)n(CC(C)NC(=O)COc2ccccc2)c2nc3ccccc3nc12 (stereo not drawn) | -22 | -1 | 4 | 0
CCNc1ncc(C(=O)NCc2nc3ccccc3[nH]2)s1 | 5 | -1 | -10 | 0
COc1ccccc1NC(=O)CSc1nnc(CNC(=O)c2ccc(C)cc2)n1C | -16 | 1 | 9 | 0
O=C(NCC1Cc2cc(Cl)cc(-c3ncccn3)c2O1)c1ccc(N2CCCC2)cc1 (stereo not drawn) | 2 | -1 | 46* | 0
c1ccc(-n2cnc3c(NC4CC4)nc(Nc4nccc5ccccc45)nc32)cc1 | 9 | -2 | 43* | 0
CCOc1ccc(-c2noc(CCC(=O)O)n2)cc1 | -18 | 0 | 50* | 0
O=C(Cn1ncn2cccc2c1=O)NCCc1ccc(Cl)cc1 | 0 | 1 | 1 | 0
CCCn1nnc(NC(=O)COc2ccc(Br)cc2)n1 | 4 | 4 | 4 | 0
CCOC(=O)c1ccccc1NC(=O)C(C)N(c1ccc(OCC)cc1)S(C)(=O)=O (stereo not drawn) | -8 | -1 | 57* | 0
COc1ccc(N(/C=C2\Sc3ccccc3C2=O)C(C)=O)cc1 | 19 | -8 | 51* | 0
O=C1C(Nc2ccc(O)cc2)=C/C(=N/S(=O)(=O)c2cccc([N+](=O)[O-])c2)c2ccccc21 | 28 | -2 | 92* | -1
CNC(=O)c1ccccc1Nc1cc(Nc2ncccc2C)ncc1C(F)(F)F | 36 | -2 | 40* | 0
SMILES | MITF primary | GPR151 activ | TEAD-YAP inh | FBW7 act
COc1ccc(CNC(=O)/C=C/c2ccc(Cl)cc2)cc1 | 12 | -1 | 2 | 0
O=C(COc1ccc(Br)cc1Br)Nc1ncn[nH]1 | 9 | 1 | 44* | 0
Cc1[nH]ccc2c1[nH]c1cc(=O)ccc12 | 27 | -1 | 37*! | 0
COc1ccc(-c2cc(=O)c3c(O)cc(O)cc3o2)cc1 | 13 | 1 | 53*! | 0
COc1ccc(-c2nc(NCCO)c3ncn(-c4ccccc4)c3n2)cc1 | 4 | 1 | 61* | 0
Cn1nc(CN)c2ccccc2c1=O | 0 | -3 | 11 | 0
CCC(Cc1ccccc1)NC(=O)c1nnc(Cc2ccccc2OC)o1 (stereo not drawn) | -3 | 1 | 10 | 0
CN1CCN(c2ccc([N+](=O)[O-])cc2C(=O)N2CCCCC2)CC1 | 22 | -2 | 4 | 0
C=CCOc1ccc(NC(=O)C(=O)OCC)cc1 | 3 | -1 | 1 | 0
O=C(Oc1ccc(/C=C/c2ccncc2)cc1)c1ccco1 | 8 | -5 | 35* | 0
